Measured values as given in PubChem BioAssay (Tox21).
Inconclusive results are not listed. Calls of active or inactive are those of the source. Unless noted, calls come from the whole dose curve; as a rule, active = well fitted curve in the direction sought with a large enough effect in the repeat runs; inconclusive = weak or mixed curves; inactive = no such curve, though single readings can be large; an effect the other way counts as inactive or inconclusive.

How the values were obtained:
[1] = molecular target: Aryl hydrocarbon receptor (Homo sapiens) (UniProt P35869); experiment: qHTS assay to identify small molecule that activate the aryl hydrocarbon receptor (AhR) signaling pathway (AID 743085); note: nearly all actives have a fitted effect of over 15% in size; note: potency is the fitted concentration of half-maximal effect;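 for activation: HG2L7.5c1 human HepG2 liver cells with stably integrated DRE-driven firefly reporter; series mostly up to about 70 µM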
How it was run: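 Compounds were tested in HepG2 hepatocellular carcinoma cells harbouring a stably integrated luciferase gene under control of 20 DREs. Increased reporter signal after 24 h treatment at 37C was taken as AhR activation.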

[2] = qHTS assay to identify small molecule that activate the aryl hydrocarbon receptor (AhR) signaling pathway - cell viability counter screen (AID 743086);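 note: HepG2 liver cells carrying the AhR DRE luciferase reporter; series mostly up to about 70 µM; nearly all actives have a fitted effect of over 45% in size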
How it was run: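 HepG2-AhR-luc (HG2L7.5c1) cells, 4000/well, treated 24 h at 37 C with compound; viability measured as CellTiter-Fluor fluorescence after 30 min in the same wells as the luciferase read.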

[3] = molecular target: Peroxisome proliferator-activated receptor gamma (Homo sapiens) (UniProt P37231); experiment: qHTS assay to identify small molecule agonists of the peroxisome proliferator-activated receptor gamma (PPARg) signaling pathway (AID 743094; active = well fitted activation curve with a large enough effect in the signal ratio in the repeat runs, not every such curve was filed as active; the % refers to the signal ratio)
How it was run: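 Agonist activity was taken from a beta-lactamase reporter (FRET substrate, 1 h at room temperature) in HEK293H cells carrying a PPARg UAS-bla construct. Compounds in DMSO were incubated 17 h at 37C after a 5 h cell pre-incubation.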

[4] = molecular target: Peroxisome proliferator-activated receptor gamma (Homo sapiens) (UniProt P37231); experiment: qHTS assay to identify small molecule antagonists of the peroxisome proliferator-activated receptor gamma (PPARg) signaling pathway (AID 743191; calls by dose curve; note: series mostly up to about 63 µM; nearly all actives have a fitted effect of over 30% in size)
How it was run: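 GeneBLAzer PPARg UAS-bla HEK293H cells, 5 h post-plating, exposed to compounds 17 h at 37C. LiveBLAzer B/G FRET substrate added for 1 h at room temperature; beta-lactamase reporter read by fluorescence intensity.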

[5] = qHTS assay to identify small molecule antagonists of the peroxisome proliferator-activated receptor gamma (PPARg) signaling pathway - cell viability counter screen (AID 743194); note: nearly all actives have a fitted effect of over 55% in size
How it was run: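 Cytotoxicity counter screen in PPARg-bla HEK293H cells, same wells as reporter assay. Compounds plus 50 nM rosiglitazone (final) for 17 h at 37 C, then viability read by CellTiter-Glo luminescence.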

[6] = qHTS assay for small molecule agonists of the antioxidant response element (ARE) signaling pathway (AID 743202; active = well fitted activation curve with a large enough effect in the signal ratio in the repeat runs, not every such curve was filed as active; the % refers to the signal ratio; note: potency is the fitted concentration of half-maximal effect)
How it was run: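 HepG2 ARE-bla reporter line, 2,000 cells/well; 5 h preincubation 37 C/5% CO2; compound (DMSO) 16 h 37 C; B/G FRET substrate 2 h RT; fluorescence intensity.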

[7] = qHTS assay for small molecule agonists of the antioxidant response element (ARE) signaling pathway - cell viability counter screen (AID 743203; calls by dose curve; note: nearly all actives have a fitted effect of over 55% in size)
How it was run: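 Viability counter screen: CellTiter-Glo luminescence, read after 30 min at room temperature, in ARE-bla HepG2 wells. Compound exposure lasted 16 h at 37C/5% CO2, following a 5 h pre-incubation of the cells after plating.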

[8] = qHTS assay for small molecule activators of the heat shock response signaling pathway - cell viability counter screen (AID 743209); note: nearly all actives have a fitted effect of over 50% in size
How it was run: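 Cytotoxicity counter screen run in the same wells as the heat-shock bla reporter assay: HeLa HSE-bla cells, 5 h compound exposure at 37 C, viability read by CellTiter-Glo luminescence.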

[9] = qHTS assay for small molecule activators of the heat shock response signaling pathway (AID 743210; active = well fitted activation curve with a large enough effect in the signal ratio in the repeat runs, with a control signal flat, not every such curve was filed as active; the % refers to the signal ratio;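 note: HeLa cells with beta-lactamase reporter driven by heat shock elements; series mostly up to about 63 µM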)
How it was run: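 Beta-lactamase reporter read-out: FRET substrate fluorescence after 2.5 h at RT, following 5 h compound treatment at 37 C of HeLa cells carrying HSE-driven bla reporter; quantitative HTS format.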

[10] = qHTS assay to identify small molecule agonists of the peroxisome proliferator-activated receptor delta (PPARd) signaling pathway - cell viability counter screen (AID 743211); note: nearly all actives have a fitted effect of over 55% in size
How it was run: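 Counter screen for cytotoxicity run in parallel with the PPARd reporter screen. Beta-lactamase reporter HEK293H cells exposed to compounds 17 h; ATP-based CellTiter-Glo luminescence quantified viability.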

[11] = molecular target: Peroxisome proliferator-activated receptor delta (Homo sapiens) (UniProt Q03181); experiment: qHTS assay to identify small molecule agonists of the peroxisome proliferator-activated receptor delta (PPARd) signaling pathway (AID 743212; calls by dose curve)
How it was run: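 Read-out: beta-lactamase FRET fluorescence after 2 h room-temperature incubation with LiveBLAzer B/G substrate. Cells were HEK293H carrying a UAS-bla reporter for PPARd, treated at 37 C with DMSO-dissolved compounds.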

[12] = qHTS assay to identify small molecule antagonists of the peroxisome proliferator-activated receptor delta (PPARd) signaling pathway - cell viability counter screen (AID 743213); note: nearly all actives have a fitted effect of over 50% in size
How it was run: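 HEK293H cells with the PPARd UAS-bla reporter, co-treated 17 h at 37 C with compounds and L165041 (300 nM final), were lysed with CellTiter-Glo. Luminescence indicated viable cell content.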

[13] = molecular target: Peroxisome proliferator-activated receptor delta (Homo sapiens) (UniProt Q03181); experiment: qHTS assay to identify small molecule antagonists of the peroxisome proliferator-activated receptor delta (PPARd) signaling pathway (AID 743215; active = well fitted inhibition curve with a large enough effect in the signal ratio in the repeat runs, not every such curve was filed as active; the % refers to the signal ratio;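 note: cells stimulated with agonist L165041 at 300 nM final during compound exposure; series mostly up to about 62 µM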)
How it was run: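 Agonist L165041 (300 nM final) added with compound to PPARd-bla HEK293H UAS-bla reporter cells; 17 h incubation at 37 C. Read-out: LiveBLAzer FRET substrate, 2 h at room temperature, fluorescence intensity.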

[14] = qHTS assay to identify small molecule agonists of the farnesoid-X-receptor (FXR) signaling pathway - cell viability counter screen (AID 743218); note: nearly all actives have a fitted effect of over 45% in size
How it was run: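 Viability counter screen in the same wells: CellTiter-Glo luminescence, 30 min room-temperature incubation, measured after the beta-lactamase read. Cells were GeneBLAzer FXR-UAS-bla HEK 293T, compound-treated 16 h at 37C.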

[15] = qHTS assay to identify small molecule antagonists of the farnesoid-X-receptor (FXR) signaling pathway - cell viability counter screen (AID 743221; active = well fitted cell-killing curve with a large enough effect in the repeat runs, not every such curve was filed as active; note: nearly all actives have a fitted effect of over 50% in size)
How it was run: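 Multiplexed counter screen: viability of FXR-bla HEK 293T cells under agonist stimulation by chenodeoxycholic acid (50 uM, final) and test compound for 16 h at 37 C, measured by CellTiter-Glo luminescence in the reporter wells.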

[16] = molecular target: Vitamin D3 receptor (Homo sapiens) (UniProt P11473); experiment: qHTS assay to identify small molecule agonists of the vitamin D receptor (VDR) signaling pathway (AID 743222; calls by dose curve)
How it was run: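 Agonist mode, beta-lactamase reporter: fluorescence from LiveBLAzer B/G FRET substrate (2 h, room temperature) read after 16 h compound treatment at 37 C of VDR-bla cells, which were pre-incubated 4 h after seeding.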

[17] = molecular target: Vitamin D3 receptor (Homo sapiens) (UniProt P11473); experiment: qHTS assay to identify small molecule antagonists of the vitamin D receptor (VDR) signaling pathway (AID 743223; active = well fitted inhibition curve with a large enough effect in the signal ratio in the repeat runs, not every such curve was filed as active; the % refers to the signal ratio)
How it was run: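 Cells carrying a VDR-driven beta-lactamase reporter (VDR-bla) were co-treated with compound and 3 nM final 1alpha,25-dihydroxyvitamin D3 for 16 h at 37C; reporter activity was measured as FRET substrate fluorescence after 2 h at room temperature.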

[18] = qHTS assay to identify small molecule agonists of the vitamin D receptor (VDR) signaling pathway - cell viability counter screen (AID 743224); note: series mostly up to about 63 µM; nearly all actives have a fitted effect of over 50% in size
How it was run: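 Counter screen run in the same wells as the VDR-bla reporter assay: CellTiter-Glo luminescence, 30 min at room temperature, after 16 h compound treatment at 37C of cells pre-plated for 4 h.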

[19] = molecular target: Bile acid receptor (Homo sapiens) (UniProt Q96RI1); experiment: qHTS assay to identify small molecule antagonists of the farnesoid-X-receptor (FXR) signaling pathway (AID 743217; active = well fitted inhibition curve with a large enough effect in the signal ratio in the repeat runs, not every such curve was filed as active; the % refers to the signal ratio)
How it was run: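 Antagonist mode: chenodeoxycholic acid at 50 uM final stimulates a UAS-driven beta-lactamase reporter in HEK 293T FXR-bla cells during 16 h, 37C compound exposure. Read-out is FRET substrate fluorescence after 2 h at room temperature.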

[20] = molecular target: Bile acid receptor (Homo sapiens) (UniProt Q96RI1); experiment: qHTS assay to identify small molecule agonists of the farnesoid-X-receptor (FXR) signaling pathway (AID 743220; active = well fitted activation curve with a large enough effect in the signal ratio in the repeat runs, not every such curve was filed as active; the % refers to the signal ratio)
How it was run: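 FXR-UAS-bla HEK 293T cells carrying a UAS-driven beta-lactamase reporter were plated for 5 h at 37C/5% CO2, then exposed to DMSO-dissolved Tox21 10K compounds for 16 h at 37C. A LiveBLAzer B/G FRET substrate was loaded for 2 h at room temperature before fluorescence reading.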

Measured: Potency

Chain of Aryl hydrocarbon receptor (Homo sapiens) (P35869 whole entry, looked up): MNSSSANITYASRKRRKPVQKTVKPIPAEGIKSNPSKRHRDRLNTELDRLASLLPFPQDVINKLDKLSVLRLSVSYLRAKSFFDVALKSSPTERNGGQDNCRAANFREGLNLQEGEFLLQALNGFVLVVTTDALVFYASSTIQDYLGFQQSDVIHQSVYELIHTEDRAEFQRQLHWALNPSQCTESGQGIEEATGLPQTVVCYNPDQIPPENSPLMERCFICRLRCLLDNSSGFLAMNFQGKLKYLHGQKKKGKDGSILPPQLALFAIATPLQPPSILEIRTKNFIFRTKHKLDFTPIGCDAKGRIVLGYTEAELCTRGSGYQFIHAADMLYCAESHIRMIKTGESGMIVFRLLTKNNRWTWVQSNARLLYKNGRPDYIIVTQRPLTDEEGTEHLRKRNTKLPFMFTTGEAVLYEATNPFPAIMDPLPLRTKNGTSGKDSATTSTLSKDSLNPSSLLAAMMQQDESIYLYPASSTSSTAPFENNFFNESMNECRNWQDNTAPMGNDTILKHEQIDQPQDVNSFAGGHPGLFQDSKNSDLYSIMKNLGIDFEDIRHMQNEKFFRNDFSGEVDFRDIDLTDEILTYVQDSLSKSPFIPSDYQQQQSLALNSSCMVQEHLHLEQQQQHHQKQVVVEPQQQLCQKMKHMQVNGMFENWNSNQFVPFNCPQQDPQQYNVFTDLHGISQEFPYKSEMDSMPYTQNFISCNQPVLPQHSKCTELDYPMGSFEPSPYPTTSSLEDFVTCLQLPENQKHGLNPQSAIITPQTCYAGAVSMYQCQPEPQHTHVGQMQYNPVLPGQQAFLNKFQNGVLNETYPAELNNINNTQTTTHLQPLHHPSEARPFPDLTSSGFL
Chain of Bile acid receptor (Homo sapiens) (Q96RI1 whole entry, looked up): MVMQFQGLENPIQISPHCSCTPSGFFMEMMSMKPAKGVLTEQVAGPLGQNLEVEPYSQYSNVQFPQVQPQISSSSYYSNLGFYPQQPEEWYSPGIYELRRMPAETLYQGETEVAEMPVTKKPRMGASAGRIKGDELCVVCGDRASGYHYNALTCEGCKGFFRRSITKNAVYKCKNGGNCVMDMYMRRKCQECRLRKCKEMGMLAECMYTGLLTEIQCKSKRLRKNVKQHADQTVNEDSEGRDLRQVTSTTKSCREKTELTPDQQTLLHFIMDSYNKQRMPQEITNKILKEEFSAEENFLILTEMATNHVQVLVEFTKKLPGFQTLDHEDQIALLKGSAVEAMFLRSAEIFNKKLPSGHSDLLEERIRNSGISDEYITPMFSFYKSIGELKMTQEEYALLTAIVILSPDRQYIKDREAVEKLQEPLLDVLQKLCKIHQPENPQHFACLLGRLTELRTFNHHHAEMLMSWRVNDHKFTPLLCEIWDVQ
Chain of Peroxisome proliferator-activated receptor gamma (Homo sapiens) (P37231 whole entry, looked up): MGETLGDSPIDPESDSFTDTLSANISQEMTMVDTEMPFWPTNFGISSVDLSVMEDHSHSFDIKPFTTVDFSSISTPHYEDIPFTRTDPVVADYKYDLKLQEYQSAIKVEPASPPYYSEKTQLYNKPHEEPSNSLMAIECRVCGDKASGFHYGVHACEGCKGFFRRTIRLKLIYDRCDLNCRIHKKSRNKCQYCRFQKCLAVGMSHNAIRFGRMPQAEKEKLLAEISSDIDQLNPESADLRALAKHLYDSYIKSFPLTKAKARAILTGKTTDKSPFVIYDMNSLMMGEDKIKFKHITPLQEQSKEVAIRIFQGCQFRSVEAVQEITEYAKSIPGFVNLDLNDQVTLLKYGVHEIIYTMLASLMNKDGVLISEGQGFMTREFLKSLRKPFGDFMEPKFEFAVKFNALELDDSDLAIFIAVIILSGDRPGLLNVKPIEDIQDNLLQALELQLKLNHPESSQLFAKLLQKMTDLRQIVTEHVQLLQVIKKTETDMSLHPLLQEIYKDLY
Chain of Vitamin D3 receptor (Homo sapiens) (P11473 whole entry, looked up): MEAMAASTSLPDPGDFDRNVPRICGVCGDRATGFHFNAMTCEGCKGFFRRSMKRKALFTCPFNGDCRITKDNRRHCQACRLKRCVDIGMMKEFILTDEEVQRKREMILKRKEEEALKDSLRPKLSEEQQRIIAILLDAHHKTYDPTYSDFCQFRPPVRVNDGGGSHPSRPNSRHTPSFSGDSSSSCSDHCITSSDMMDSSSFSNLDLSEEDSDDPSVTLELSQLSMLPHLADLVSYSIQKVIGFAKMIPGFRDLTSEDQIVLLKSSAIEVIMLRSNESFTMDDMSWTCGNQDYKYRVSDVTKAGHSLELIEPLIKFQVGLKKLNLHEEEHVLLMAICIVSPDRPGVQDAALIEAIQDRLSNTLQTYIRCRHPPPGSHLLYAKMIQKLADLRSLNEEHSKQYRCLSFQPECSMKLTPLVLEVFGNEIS
Chain of Peroxisome proliferator-activated receptor delta (Homo sapiens) (Q03181 whole entry, looked up): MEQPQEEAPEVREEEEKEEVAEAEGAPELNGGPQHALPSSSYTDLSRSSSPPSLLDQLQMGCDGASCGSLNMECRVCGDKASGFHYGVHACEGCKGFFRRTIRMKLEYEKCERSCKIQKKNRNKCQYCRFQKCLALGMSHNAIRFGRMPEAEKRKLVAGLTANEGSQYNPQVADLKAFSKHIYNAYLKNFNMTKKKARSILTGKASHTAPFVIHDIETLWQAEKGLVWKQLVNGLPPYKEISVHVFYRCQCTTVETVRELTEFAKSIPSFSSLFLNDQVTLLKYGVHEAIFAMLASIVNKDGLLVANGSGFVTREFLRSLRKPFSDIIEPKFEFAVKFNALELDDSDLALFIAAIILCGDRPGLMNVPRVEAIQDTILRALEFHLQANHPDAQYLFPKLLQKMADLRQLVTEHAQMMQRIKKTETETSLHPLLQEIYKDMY

CCCCCC(CC)OC(=O)CCCOc1ccc(Cl)cc1Cl (configuration not stated)
not listed: [19] | [20]
inactive: all other assays above

C=CCON/C(CCC)=C1\C(=O)CC(C)(C)C(C(=O)OC)=C1O
not listed: [20]
inactive: all other assays above

C=C(C)C(=O)OCCOC1CC2CC1C1C=CCC21 (configuration not stated)
not listed: [13] | [17]
inactive: all other assays above

O=CN1CCCCC1
not listed: [19] | [20]
inactive: all other assays above

CC(C)(Sc1cc(C(C)(C)C)c(O)c(C(C)(C)C)c1)Sc1cc(C(C)(C)C)c(O)c(C(C)(C)C)c1
not listed: [19] | [20]
inactive: all other assays above

CC12CCCC=C1C(=O)OC2=O (configuration not stated)
not listed: [12] | [19] | [20]
inactive: all other assays above

CCCCCCCCCCCCCCCC(=O)OC
inactive: all assays above

Cc1ccc2cccnc2c1
not listed: [11] | [13] | [14] | [17]
inactive: all other assays above

CC/C=C\CCCCCCCCCCOC(C)=O
not listed: [19] | [20]
inactive: all other assays above

Cc1nc2ccc(Cl)cc2[nH]1
active: [1] 30.6 µM
not listed: [11] | [13]
inactive: all other assays above

COc1cc2nc(N3CCN(C(=O)C4CCCO4)CC3)nc(N)c2cc1OC (configuration not stated)
not listed: [16] | [17] | [18] | [19] | [20]
inactive: all other assays above

O=S(=O)(O)c1ccc(Cl)cc1
not listed: [14]
inactive: all other assays above

CCCCCCC(=O)c1ccccc1
not listed: [14] | [16] | [17]
inactive: all other assays above

NCC1CCC(C(=O)Oc2ccc(CCC(=O)O)cc2)CC1 (configuration not stated)
not listed: [11]
inactive: all other assays above

CN1C(CCl)Nc2cc(Cl)c(S(N)(=O)=O)cc2S1(=O)=O (configuration not stated)
active: [6] 26.6 µM
not listed: [14] | [19] | [20]
inactive: all other assays above
